This is one part of a sample in which hits are shown more often than they occur.
AmpC no deterg: inhibitors of E. coli AmpC beta-lactamase without detergent; P00811; AmpC nitrocefin hydrolysis, absorbance 480 nm, 0.0001% Triton; Potency, µM (titrated, usually from 57.1 µM), most hits filed as inhibitors; 330,000 compounds, 0.52% hits; AID 485341; further: nearly all actives have a fitted effect of over 20% in size
Target sequence (P00811 whole entry, looked up): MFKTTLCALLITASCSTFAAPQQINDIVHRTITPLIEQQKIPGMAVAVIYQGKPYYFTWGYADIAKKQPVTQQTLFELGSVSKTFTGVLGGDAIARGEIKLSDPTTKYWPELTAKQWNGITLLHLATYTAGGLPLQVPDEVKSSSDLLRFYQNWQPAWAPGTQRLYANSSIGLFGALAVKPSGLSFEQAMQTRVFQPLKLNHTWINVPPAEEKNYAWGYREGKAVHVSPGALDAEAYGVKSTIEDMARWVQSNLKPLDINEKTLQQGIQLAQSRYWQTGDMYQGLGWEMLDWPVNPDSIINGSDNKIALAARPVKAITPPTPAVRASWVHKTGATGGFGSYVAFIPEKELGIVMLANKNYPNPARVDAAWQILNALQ
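20 mM phosphate pH 7.0 + 0.01% (detergent screen) or 0.0001% Triton X-100; 5.3 nM AmpC reagent; cpd preinc 15 min RT; nitrocefin (800 uM stock) to start; A480 q20 s × 4 min; Activity was normalised to no-enzyme and no-compound control wells.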
SARS PLP yeast: SARS-CoV PLP inhibition in yeast; S. cerevisiae expressing SARS-CoV PLpro, growth rescue; Potency, µM (highest dose often 32.9 µM), usual class: activators; 330,000 compounds, 0.19% hits; calls by dose curve; further: nearly all actives have a fitted effect of over 55% in size
AmpC detergent: blocks E. coli AmpC beta-lactamase in detergent assay; P00811; AmpC hydrolysis of nitrocefin, absorbance 480 nm, 0.01% Triton; Potency, µM (top dose mostly 114 µM), usual class: inhibitors; 370,000 compounds, 0.041% hits; further: nearly all actives have a fitted effect of over 25% in size
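AmpC (5.3 nM in the dispensed reagent) in 20 mM phosphate pH 7.0 with 0.01% (detergent screen) or 0.0001% Triton X-100 was preincubated with compounds for 15 min at room temperature. Nitrocefin was then added from an 800 uM solution, and hydrolysis was followed at 480 nm.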
Shiga inhibitor: Shiga toxin inhibition | Vero cells, Shiga toxin protein synthesis inhibition reporter | inhibition, % at 38.7 µM | 290,000 compounds, 9.2% hits | AID 2315; in the data active means inhibition mostly above about 28%, no sharp cut-off; inactive means mostly below about 43%
Cycloheximide cs: counter-screen hit for Shiga toxin inhibitors, cycloheximide; cell reporter, cycloheximide protein synthesis inhibition counterscreen; max response, %; 300,000 compounds, 12% hits; AID 2314; in the data active means max response mostly above about 13%, no sharp cut-off; inactive means mostly below about 14%; further: read at 38.3 µM for the half of the compounds with a filed dose
AMA1 RON2 block: disrupts binding of P. falciparum AMA1 to RON2; AlphaScreen AMA1-biotinylated RON2 peptide binding; Potency, µM (series often up to 58.2 µM), actives largely listed as inhibitors; 360,000 compounds, 0.2% hits; AID 720542; further: nearly all actives have a fitted effect of over 45% in size
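AMA1 (3D7) with his tag at 25 nM final met compounds first, then biotinylated RON2 peptide at 25 nM; detection used donor plus acceptor beads, 10 µg/mL apiece, read by AlphaScreen after 30 min at room temperature.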
Hits are given with their value; n = inactive; u = inconclusive; x = not tested or not shown; [ ] = remark or other dose. Unless noted, the call rests on the fitted dose curve; in most records, active means well fitted curve in the direction sought with a large enough effect; inconclusive means small, poorly fitted or top-dose-only effect, or another doubt; inactive means no such curve, though single readings can be large; an effect the other way counts as inactive or inconclusive.

SMILES | AmpC no deterg | SARS PLP yeast | AmpC detergent | Shiga inhibitor | Cycloheximide cs | AMA1 RON2 block
CCOCCCNC(=O)c1cc2c(=O)n(CC)c3ccccc3c2s1 | n | n | n | n | n | n
O=C(NCCN1CCOCC1)c1csc2c1CCCCC2 | n | n | u | n | n | n
O=C(CN(C(=O)c1csnn1)c1ccc2c(c1)OCCO2)NCc1ccc(F)cc1 | n | n | n | n | n | n
CCCCn1c(N)c(N(CCOC)C(=O)c2cc(S(=O)(=O)N3CCCCC3)ccc2C)c(=O)[nH]c1=O | n | x | u | x | x | n
CCc1ccc(Nc2cnn(-c3nc4ccccc4s3)c(=O)c2Cl)cc1 | n | n | u | 84 | 71 | n
CCOC(=O)Cc1csc(NC(=O)CCCc2ccccc2)n1 | n | n | n | n | n | n
Cc1cc(C)cc(N(C(=O)c2csnn2)C(C(=O)NC(C)(C)C)c2cccnc2)c1 (centres undefined) | n | n | n | n | n | n
C/C(=N\NC(=O)c1ccco1)c1cccc2ccccc12 | n | n | n | n | n | n
O=C(c1ccco1)n1nc(-c2ccccc2)nc1NCc1ccco1 | u | n | n | n | n | n
O=C(CCC(=O)c1cccs1)NNC(=O)c1cc(Cl)ccc1Cl | n | n | x | x | x | n
CCc1ccccc1NCC(=O)Nc1ccc(Cl)c(C(F)(F)F)c1 | n | n | n | n | n | n
O=C(Nc1nc2c(s1)CCCC2)Oc1ccccc1 | n | n | n | 34 | 21 | n
O=[N+]([O-])c1ccccc1COc1ccc(Cl)c2cccnc12 | n | n | n | 61.8 | 22.6 | n
COc1ccc(-c2nnc(SCc3ccccc3F)o2)cc1 | n | n | n | 118 | 47 | n
COc1ccc(C(=O)c2ccc(OC)cc2O)c(O)c1 | n | n | n | n | n | n
CCOC(=O)c1ccc(NC(=O)COc2ccc(S(=O)(=O)NC(C)(C)C)cc2)cc1 | n | n | n | n | n | n
O=C(/C=C/c1ccccc1[N+](=O)[O-])NCc1ccccc1Cl | n | n | n | n | 50 | n
Cc1cc(SCC(=O)c2ccccc2)n2ncc(-c3ccccc3)c2n1 | n | n | n | 67 | 61 | n
O=C(OCC(=O)c1c[nH]c2ccccc12)C1=COCCO1 | n | n | n | 74 | 37 | n
COc1c2ccoc2c(OC(C)=O)c2oc(C)cc(=O)c12 | n | n | n | n | n | n
CC(=O)c1cccc(N/C=C\C(=O)c2ccc(C)cc2)c1 | n | n | n | 65.4 | 42.2 | n[11.6 µM]
Cc1ccc(S(=O)(=O)NCC(=O)N(CC(=O)NCC2CCCO2)Cc2ccco2)cc1 (centres undefined) | n | n | n | n | 10 | n
CCOC(=O)c1sc2nc(CC(=O)OC)nc(NCC(=O)OC)c2c1C | n | n | n | n | n | n
CS(=O)(=O)N1CCN(c2ccccc2NC(=O)c2ccc3c(c2)OCCO3)CC1 | n | n | u | n | n | n
CCOC(=O)c1nn(-c2ccc3c(c2)OCO3)cc1O | n | n | u | 108 | 43 | n
SMILES | AmpC no deterg | SARS PLP yeast | AmpC detergent | Shiga inhibitor | Cycloheximide cs | AMA1 RON2 block
CCOC(=O)C1CCN(C(=O)/C=C/c2ccccc2OC)CC1 | n | n | n | n | n | n
COc1ccc(NC(=S)NNc2ccc([N+](=O)[O-])cc2S(=O)(=O)Nc2ccc(C)cc2C)cc1 | n | n | n | n | n | n
CCc1ccc(NC(=O)COc2coc(CN3CCN(c4ccccc4)CC3)cc2=O)cc1 | n | n | n | x | x | n
O=C(c1cnn2ccccc12)N1CCN(C2CCCCC2)CC1 | n | n | n | n | n | n
COc1ccc(-c2cc(C3C4C=CCC(C)C4C(=O)N3Cc3ccccc3)ccc2F)cc1OC (centres undefined) | x | x | x | 63 | 51 | x
Cc1ccc(C)c(C(=O)COc2ccccc2[N+](=O)[O-])c1 | n | n | n | 26 | 36 | n
O=C(CCNC(=O)c1ccccc1Cl)Nc1nc2ccccc2s1 | n | n | n | 143.3 | 36.9 | n
O=C(c1ccco1)n1nc(-c2ccc(Cl)cc2)nc1NCc1ccco1 | x | x | n | n | n | n
COC(=O)C1C(=O)c2c([nH]c(C(=O)OCCOC(C)C)c2C)CC1C (centres undefined) | n | n | u | n | 16 | n
CCN(CC)CCCN1C(=O)C(O)=C(C(=O)c2ccco2)C1c1ccc(OC(C)C)cc1 (centres undefined) | n | n | u | n | 22 | n
O=C1CCCC(O)=C1N=Nc1ccc(C(=O)O)cc1 | n | n | n | n | n | n
Cn1ccnc1SCC(=O)c1ccc(OC(F)F)cc1 | n | n | n | 78.4 | 33.4 | n
COc1ccc(-c2ccc(-c3noc(C)n3)c(OC)n2)cc1 | n | n | n | n | 22.8 | n
O=C(C=Cc1ccccc1)Nc1ccccc1 | x | x | x | x | x | n
COC(=O)c1ccc(COc2ccc(CNCc3ccc(Cl)cc3)cc2)cc1 | n | n | n | 43 | 34 | n
CCOc1c(Cl)cc(Cl)cc1CNCCNCCO | n | n | n | n | n | n
Cc1ccc(NC(=S)N2CCCC2)cc1 | n | n | n | 77.2 | 27.4 | n
Cc1cc(NC(=O)c2ccc3c(c2)OCO3)ccc1NC(=O)c1ccccc1 | n | n | n | n | n | n
O=C(Nc1nc2c(s1)CCCC2)c1cccs1 | n | n | n | n | 27 | n
COc1ccc(Cl)cc1/C=C/c1ccc2cccc(O)c2n1 | n | n | n | 73 | 46 | n
COc1ccc(C(=O)CSc2nccn2C)cc1 | n | n | n | 67.2 | 29.5 | n
COc1ccc(N(CC(=O)N2CCN(C)CC2)S(=O)(=O)c2ccccc2)cc1OC | n | n | n | n | n | n
O=C(Cn1nnc2ccccc21)c1ccccc1 | n | n | n | n | 19.8 | n
CSc1ccccc1OCc1cc(C(=O)NCc2ccc(C)s2)no1 | n | n | n | 41.2 | 22.7 | n
CCOC(=O)COc1ccc2c(c1)c(C(C)=O)c(C)n2-c1ccc(OC)cc1 | n | n | n | 145 | n | n
SMILES | AmpC no deterg | SARS PLP yeast | AmpC detergent | Shiga inhibitor | Cycloheximide cs | AMA1 RON2 block
Brc1cccc(OCCSc2ncccn2)c1 | n | n | n | 44.0 | 33.5 | n
N/C(=N\OC(=O)COc1ccc2ccccc2c1)c1cccnc1 | n | n | u | 52.5 | 24.3 | n
COc1cc(NC(=O)c2ccc(C)cc2)c(OC)cc1NC(=O)CN1CCCCC1 | n | n | n | n | n | u
N/C(=N\OC(=O)c1ccc(Cl)cc1Cl)c1ccncc1 | n | n | n | 82 | 30 | n
O=C(NCc1ccccc1)c1csc(-c2cccnc2)n1 | n | n | n | n | n | n
CCn1c(SCC(=O)Nc2nccs2)nnc1-c1cccnc1 | n | n | n | n | 31 | n

Source: PubChem
